test: enhancers of NK cell killing of ovarian tumor cells, primary screen, imaging, OVCAR3, primary NK cells, calcein-AM imaging (AID 1508625); settings: OVCAR3 lysis by primary NK cells, at 5 µM; z-score: measured here: robust Z-score, single-point normalisation;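 note: compound given to NK cells 16 h before adding targets at 1.5 to 1 ratio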

First: O=C(O)c1cccc(N2C(=O)c3ccc(C(=O)c4ccc5c(c4)C(=O)N(c4cccc(C(=O)O)c4)C5=O)cc3C2=O)c1
Second: Cc1c(NC(=O)COc2ccc(Oc3ccccc3)cc2)c(=O)n(-c2ccccc2)n1C
The corrected activity, negative = more killing of the first is lower: -1.17% for the first, 1.22% for the second.

Compared with `COc1cc(C(=S)N2CCCCC2)ccc1OC(=O)c1ccc(C)cc1`, `Cc1ccc(S(=O)(=O)N2CCCCCC2)cc1C` is higher in corrected activity, negative = more killing: -4.49% for the first, 1.77% for the second.

Going from `CC(=O)Nc1ccc(NC(=O)CC2OCC3CCCCN3C2=O)cc1` (stereo not drawn) to `CC(=O)c1cccc(NC(=O)CSc2ccc(Cl)cc2)c1`, the corrected activity, negative = more killing rises from -5.1% to -1.79%.

Compared with `Cc1ccccc1OCC(=O)Nc1c[nH]c(=O)[nH]c1=O`, `O=C(Nc1cccc2ccccc12)ON=Cc1ccc(F)cc1` is lower in corrected activity, negative = more killing: -0.837% for the first, -4.41% for the second.

Going from `O=C(NN=Cc1ccccc1Cl)C(=O)Nc1cccc(C(F)(F)F)c1` to `O=C(Nc1nc2ccccc2s1)C(=O)Nc1nc2ccccc2s1`, the corrected activity, negative = more killing rises from -2.13% to 0.998%.

Compared with `O=C(CCn1c(=O)c2sccc2n(Cc2cc(=O)n3ccccc3n2)c1=O)NCc1ccc2c(c1)OCO2`, `O=C(CCn1c(=S)[nH]c2ccccc2c1=O)NCCc1ccc(Cl)cc1` is higher in corrected activity, negative = more killing: -7.55% for the first, -2.39% for the second.

Going from `CCOc1cc(C=c2sc3nc4ccccc4n3c2=O)ccc1O` to `CCOc1ccc(-c2cc(=O)c3ccccc3o2)cc1`, the corrected activity, negative = more killing falls from -2.97% to -6.12%.

Going from `CC(Oc1cccc(Cl)c1)C(=O)ON=C(N)c1ccncc1` (stereo not drawn) to `COc1ccccc1CNC(=O)C(C)Oc1cccc(Cl)c1` (stereo not drawn), the corrected activity, negative = more killing falls from 0.422% to -1.41%.

First: O=C(NC1CCCCC1)c1nn2c(C(F)(F)F)cc(-c3ccco3)nc2c1Br
Second: COc1ccc(Cl)cc1NC(=O)c1cnn2c(C(F)(F)F)cc(-c3ccc(C)cc3)nc12
The corrected activity, negative = more killing of the first is lower: -4.13% for the first, -0.972% for the second.

Going from `Oc1cccc(CN2CCN3CCCC3C2C2CCCCC2)c1` (stereo not drawn) to `CCN(C(=O)c1c(-c2ccccc2)noc1C)C1CCCCC1`, the corrected activity, negative = more killing falls from -0.454% to -2.37%.

First: COc1cc2nc(SCC(=O)Nc3cc(C(F)(F)F)ccc3Cl)n(Cc3ccco3)c(=O)c2cc1OC
Second: Cc1ccc2oc(-c3ccc(NC(=O)c4cccc(F)c4)c(C)c3)nc2c1
The corrected activity, negative = more killing of the first is higher: -3.79% for the first, -9.28% for the second.

First: COc1cccc(Nc2ncnc3sc(C)c(S(=O)(=O)N4CCC(C)CC4)c23)c1
Second: COC(=O)c1c(NC(=O)c2cc3ccccc3c(=O)o2)sc2c1CCC(C)C2 (stereo not drawn)
The corrected activity, negative = more killing of the first is lower: -2.61% for the first, -0.836% for the second.

First: Cc1ccc(C=Cc2nc3ccccc3[nH]2)cc1
Second: CN(C)c1ccc(C=CC=C2SC(=S)N(Cc3ccccc3)C2=O)cc1
The corrected activity, negative = more killing of the first is higher: 2.68% for the first, -3.62% for the second.

Going from `Cc1ccc(-c2cc(C(=O)O)c3cc(Cl)ccc3n2)cc1C` to `COc1ccc(-c2ccc3c(N)c(C(=O)Nc4ccc(C(C)=O)cc4)sc3n2)cc1`, the corrected activity, negative = more killing falls from -3.58% to -4.48%.

Going from `Cc1ccccc1C(=O)N1N=C(c2ccc(F)cc2)CC1(O)C(F)(F)F` (stereo not drawn) to `COc1ccc(C(N)=NOC(=O)CSc2ccccc2)cc1`, the corrected activity, negative = more killing rises from -4.55% to -1.04%.

Going from `O=[N+]([O-])c1ccc(CNC2CCCC2)cc1` to `COc1cc([N+](=O)[O-])ccc1N1C(=O)C2C3C=CC(CC3)C2C1=O` (stereo not drawn), the corrected activity, negative = more killing rises from -5.52% to 0.65%.

First: CC(=O)c1c(C(C)=O)c(C)n(-c2ccc(Cl)c(N)c2)c1C
Second: CC(=O)N1CCc2[nH]c3ccccc3c2C1
The corrected activity, negative = more killing of the first is lower: -6.08% for the first, -1.79% for the second.

Compared with `COCCNC(=O)c1ccc2snnc2c1`, `CCOc1ccc2nc(SCC(=O)NC3CC3)sc2c1` is lower in corrected activity, negative = more killing: -3.88% for the first, -5.49% for the second.

First: N#Cc1ccccc1NC(=O)CSc1nnc(N)s1
Second: O=C1C2C3C=CC(CC3)C2C(=O)N1c1ccccc1[N+](=O)[O-] (stereo not drawn)
The corrected activity, negative = more killing of the first is higher: 2.04% for the first, -2.44% for the second.

`O=C(CCCn1c(=S)[nH]c2cc3c(cc2c1=O)OCO3)NCCCN1CCOCC1` gave a corrected activity, negative = more killing of -7.74%.

First: O=C(O)c1cccc(N2C(=O)c3ccc(C(=O)c4ccc5c(c4)C(=O)N(c4cccc(C(=O)O)c4)C5=O)cc3C2=O)c1
Second: Cc1c(NC(=O)COc2ccc(Oc3ccccc3)cc2)c(=O)n(-c2ccccc2)n1C
The z-score of the first is lower: -0.363 for the first, 0.434 for the second.

Compared with `COc1cc(C(=S)N2CCCCC2)ccc1OC(=O)c1ccc(C)cc1`, `Cc1ccc(S(=O)(=O)N2CCCCCC2)cc1C` is higher in z-score: -1.39 for the first, 0.548 for the second.

Going from `CC(=O)Nc1ccc(NC(=O)CC2OCC3CCCCN3C2=O)cc1` (stereo not drawn) to `CC(=O)c1cccc(NC(=O)CSc2ccc(Cl)cc2)c1`, the z-score rises from -1.95 to -0.668.

First: Cc1ccccc1OCC(=O)Nc1c[nH]c(=O)[nH]c1=O
Second: O=C(Nc1cccc2ccccc12)ON=Cc1ccc(F)cc1
The z-score of the first is higher: -0.363 for the first, -1.4 for the second.

Compared with `O=C(NN=Cc1ccccc1Cl)C(=O)Nc1cccc(C(F)(F)F)c1`, `O=C(Nc1nc2ccccc2s1)C(=O)Nc1nc2ccccc2s1` is higher in z-score: -0.904 for the first, 0.309 for the second.

First: O=C(CCn1c(=O)c2sccc2n(Cc2cc(=O)n3ccccc3n2)c1=O)NCc1ccc2c(c1)OCO2
Second: O=C(CCn1c(=S)[nH]c2ccccc2c1=O)NCCc1ccc(Cl)cc1
The z-score of the first is lower: -2.14 for the first, -0.633 for the second.

First: CCOc1cc(C=c2sc3nc4ccccc4n3c2=O)ccc1O
Second: CCOc1ccc(-c2cc(=O)c3ccccc3o2)cc1
The z-score of the first is higher: -1.26 for the first, -2.28 for the second.

Compared with `CC(Oc1cccc(Cl)c1)C(=O)ON=C(N)c1ccncc1` (stereo not drawn), `COc1ccccc1CNC(=O)C(C)Oc1cccc(Cl)c1` (stereo not drawn) is lower in z-score: 0.235 for the first, -0.785 for the second.

First: O=C(NC1CCCCC1)c1nn2c(C(F)(F)F)cc(-c3ccco3)nc2c1Br
Second: COc1ccc(Cl)cc1NC(=O)c1cnn2c(C(F)(F)F)cc(-c3ccc(C)cc3)nc12
The z-score of the first is lower: -1.55 for the first, -0.309 for the second.

First: Oc1cccc(CN2CCN3CCCC3C2C2CCCCC2)c1 (stereo not drawn)
Second: CCN(C(=O)c1c(-c2ccccc2)noc1C)C1CCCCC1
The z-score of the first is higher: -0.198 for the first, -0.905 for the second.

Compared with `COc1cc2nc(SCC(=O)Nc3cc(C(F)(F)F)ccc3Cl)n(Cc3ccco3)c(=O)c2cc1OC`, `Cc1ccc2oc(-c3ccc(NC(=O)c4cccc(F)c4)c(C)c3)nc2c1` is lower in z-score: -1 for the first, -3.29 for the second.

Going from `COc1cccc(Nc2ncnc3sc(C)c(S(=O)(=O)N4CCC(C)CC4)c23)c1` to `COC(=O)c1c(NC(=O)c2cc3ccccc3c(=O)o2)sc2c1CCC(C)C2` (stereo not drawn), the z-score rises from -0.65 to -0.344.

Compared with `Cc1ccc(C=Cc2nc3ccccc3[nH]2)cc1`, `CN(C)c1ccc(C=CC=C2SC(=S)N(Cc3ccccc3)C2=O)cc1` is lower in z-score: 0.723 for the first, -1.88 for the second.

First: Cc1ccc(-c2cc(C(=O)O)c3cc(Cl)ccc3n2)cc1C
Second: COc1ccc(-c2ccc3c(N)c(C(=O)Nc4ccc(C(C)=O)cc4)sc3n2)cc1
The z-score of the first is lower: -1.47 for the first, -1.34 for the second.

First: Cc1ccccc1C(=O)N1N=C(c2ccc(F)cc2)CC1(O)C(F)(F)F (stereo not drawn)
Second: COc1ccc(C(N)=NOC(=O)CSc2ccccc2)cc1
The z-score of the first is lower: -2.44 for the first, -0.576 for the second.

Compared with `O=[N+]([O-])c1ccc(CNC2CCCC2)cc1`, `COc1cc([N+](=O)[O-])ccc1N1C(=O)C2C3C=CC(CC3)C2C1=O` (stereo not drawn) is higher in z-score: -1.76 for the first, 0.231 for the second.

Compared with `CC(=O)c1c(C(C)=O)c(C)n(-c2ccc(Cl)c(N)c2)c1C`, `CC(=O)N1CCc2[nH]c3ccccc3c2C1` is higher in z-score: -2.26 for the first, -0.676 for the second.

First: COCCNC(=O)c1ccc2snnc2c1
Second: CCOc1ccc2nc(SCC(=O)NC3CC3)sc2c1
The z-score of the first is higher: -1.16 for the first, -1.7 for the second.

Going from `N#Cc1ccccc1NC(=O)CSc1nnc(N)s1` to `O=C1C2C3C=CC(CC3)C2C(=O)N1c1ccccc1[N+](=O)[O-]` (stereo not drawn), the z-score falls from 0.632 to -1.04.

`O=C(CCCn1c(=S)[nH]c2cc3c(cc2c1=O)OCO3)NCCCN1CCOCC1` showed a z-score of -2.05.
